15 compounds from PubChem BioAssay can be followed below.

For part of these data: Entries with a potency or affinity are not part of this list. Active and inactive are the calls of the source.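 Rule for the calls, unless noted: active = primary screen activator hit with a dose response curve and TRPC4 channel activation at any tested dose; inactive = no activation, no dose response, or not a primary hit.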

The subject of test [1] is TRPC4 beta (transient receptor potential cation channel C4), mouse. Nature of the test: TRPC4 cation channel opening, retest – cell-based, Fluo4 calcium, HEK293 TRPC4beta/mu-opioid, duplicates, 10 µM, confirmation (AID 2426;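 active = fluorescence ratio normalized to control raised more than 50% in primary screen plus both repeat runs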). The settings on record: Fluo4 calcium fluorescence, at 10 µM; stronger effect = higher value.
The test system of test [2] is transient receptor potential cation channel C4 beta (TRPC4), mouse. Nature of the test: TRPC4 cation channel opening, second retest – cell-based, second round, Fluo4, HEK293 TRPC4beta/mu-opioid, 1 µM, confirmation (AID 2461;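 active = primary screen active and over 50% activation in each of two duplicate runs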). The settings on record: Fluo4 calcium fluorescence, at 1 µM; stronger effect = higher value.
The subject of test [3] is TRPC4 (transient receptor potential cation channel C4 beta), mouse. Nature of the test: potentiation of DAMGO EC20 TRPC4 response – cell-based, second round, Fluo-4, HEK293 TRPC4beta/mu-opioid, 1 µM, confirmation (AID 2554;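 active = primary screen hit whose fluorescence ratio, in both repeats, exceeds the weak agonist control mean by 3 SD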). The conditions noted are these: DAMGO EC20, Fluo-4 calcium flux, at 1 µM; stronger effect = higher value. (In general: Calcium assays in cells follow changes in intracellular calcium, usually with a dye or a luminescent sensor.)

Test [4] has as its system TRPC4 beta (transient receptor potential cation channel C4), mouse. In words: potentiation of DAMGO EC20 TRPC4 response – cell-based, Fluo-4, HEK293 TRPC4beta/mu-opioid, confirmation (AID 2555;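 active = primary screen hit whose calcium fluorescence ratio, in both repeats, exceeds the weak agonist control mean by 3 SD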). The settings on record: DAMGO EC20, Fluo-4 calcium flux, at 10 µM; stronger effect = higher value.
Test [5] has as its target Short transient receptor potential channel 4 (Mus musculus) (UniProt Q9QUQ5). Nature of the test: blockers of DAMGO-evoked TRPC4 calcium flux – cell-based, Fluo4, HEK293 TRPC4beta/mu-opioid, confirmation (AID 2636;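 active = calcium signal cut by more than 3 SD below the full-agonist control yet still positive, in both repeats and the earlier primary screen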). The settings on record: at 10 µM; stronger effect = higher value.
Test [6] shares this target. Nature of the test: blockers of DAMGO-evoked TRPC4 calcium flux – cell-based, second round, Fluo4, HEK293 TRPC4beta/mu-opioid, 1 µM, confirmation (AID 2637;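 active = calcium signal ratio cut to more than 3 SD under the fully stimulated control mean yet still positive, in both repeats and the primary screen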;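 for inhibition: percent of integrated ratio relative to wells lacking test compound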). The conditions noted are these: at 1 µM; stronger effect = higher value.
Test [7] has the same target. Nature of the test: calcium entry via TRPC4 opening agents – cell-based, HEK293 TRPC4/mu-opioid, Fluo-4 calcium, dose response (AID 434937).
Test [8] has the same target. Nature of the test: potentiation of DAMGO-evoked TRPC4 calcium signal – cell-based, HEK293 TRPC4/mu-opioid, Fluo-4 calcium, EC20 DAMGO, dose response (AID 434941;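 active = earlier screen potentiator hit that boosts the TRPC4 ion channel at some dose, with a dose response; inactive = no potentiation, no dose response, or not a prior hit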;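 note: calcium entry triggered by an EC20 dose of DAMGO at the co-expressed mu-opioid receptor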).
In test [9] the target is Short transient receptor potential channel 6 (Mus musculus) (UniProt Q61143). In words: TRPC6 blockade by TRPC4 inhibitor hits – cell-based, HEK293, membrane potential dye, duplicate, selectivity assay for TRPC4 inhibitor project, confirmation (AID 434948;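 active = active in primary screen and both duplicates, each dropping signal beyond three positive-control SD with fluorescence still positive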). The settings on record: HEK293 TRPC6, membrane potential dye fluorescence, at 10 µM, stimulated with maximal-effect acetylcholine; stronger effect = higher value.

For test [10] the target is unchanged. In words: TRPC6 opening by TRPC4 activator hits – cell-based, HEK293, membrane potential dye, duplicate, selectivity assay for TRPC4 activator project, confirmation (AID 434950;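 active = membrane potential signal rise above negative control mean plus 3 SD in both duplicates, also active in the earlier TRPC4 screen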). The settings on record: HEK293 TRPC6, membrane potential fluorescence, at 10 µM; activation: stronger effect = higher value; outcome: activation.
Test [11] has the same target. In words: positive modulators of mouse TRPC6 channel – HEK293 cells, membrane potential dye, duplicate, selectivity assay for TRPC4 potentiator project, confirmation (AID 434952;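 active = compound raising the membrane signal above positive-control mean plus 3 SD in both repeats, and a primary screen hit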). The conditions noted are these: HEK293 TRPC6, membrane potential dye fluorescence, at 10 µM, maximal acetylcholine added after compound; stronger effect = higher value.
In test [12] the target is Short transient receptor potential channel 4 (Mus musculus) (UniProt Q9QUQ5). Nature of the test: calcium flux activators in TRPC4/5HT1a cells, counter-screen for TRPC4 activator project, cell-based, second counter screen, HEK293 TRPC4/5HT1a, Fluo-4 (AID 434977;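 active = calcium signal rise above buffer-control mean plus 5 SD in both duplicates, and also a hit in the primary screen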). The settings on record: Fluo-4 calcium flux, at 10 µM; stronger effect = higher value.
The nature of test [13]: serotonin-gated TRPC4 signal block – cell-based, second counter screen, HEK293 TRPC4/5HT1a, Fluo-4, counter-screen for TRPC4 inhibitor project, confirmation (AID 434978;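 active = primary screen active whose calcium signal fell more than 3 SD beyond the full-serotonin control mean in both duplicate plates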;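 for outcome: serotonin given first at submaximal then at maximal dose after compound preincubation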). The settings on record: Fluo-4 calcium flux, at 10 µM, serotonin added to trigger calcium flux; stronger effect = higher value. A general note: Counterscreens check selectivity or assay interference.
Test [14] deals with TRPC4 (mouse), co-expressed with 5HT1a in HEK293. Nature of the test: enhancement of serotonin-evoked TRPC4 response – cell-based, second counter screen, HEK293 TRPC4/5HT1a, Fluo-4, counter-screen for TRPC4 potentiator project, confirmation (AID 434979;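 active = signal rise over 3 SD above mean of control wells given weak agonist, in both repeats and first screen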). The conditions noted are these: Fluo-4 calcium flux, at 10 µM, serotonin added at its EC20 dose; stronger effect = higher value.
Test [15] is described as follows: nonspecific calcium rise without TRPC4 – cell-based, HEK293 mu-opioid receptor line, counter-screen for TRPC4 activator project, confirmation (AID 449723;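 active = hit in primary screen, with calcium signal over 5 SD above buffer well mean in both duplicates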;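 note: counter screen cells carry the mu-opioid receptor alone and lack TRPC4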). The settings on record: HEK293 mu-opioid cells, Fluo-4 calcium fluorescence, at 10 µM; stronger effect = higher value.
Test [16] is described as follows: nonspecific potentiation of DAMGO calcium response – cell-based, HEK293 mu-opioid receptor line, counter-screen for TRPC4 allosteric potentiator project, confirmation (AID 449724;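 active = calcium signal rise more than 3 SD above the low-dose agonist control mean, in both duplicate plates and the primary screen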;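 note: HEK293 cells carrying mu-opioid receptor only with no TRPC4 channel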). The conditions noted are these: HEK293 mu-opioid receptor cells, Fluo-4 calcium flux, at 10 µM, compound added before EC20 DAMGO stimulus; stronger effect = higher value.

Chain of Short transient receptor potential channel 4 (Mus musculus) (Q9QUQ5 whole entry, looked up): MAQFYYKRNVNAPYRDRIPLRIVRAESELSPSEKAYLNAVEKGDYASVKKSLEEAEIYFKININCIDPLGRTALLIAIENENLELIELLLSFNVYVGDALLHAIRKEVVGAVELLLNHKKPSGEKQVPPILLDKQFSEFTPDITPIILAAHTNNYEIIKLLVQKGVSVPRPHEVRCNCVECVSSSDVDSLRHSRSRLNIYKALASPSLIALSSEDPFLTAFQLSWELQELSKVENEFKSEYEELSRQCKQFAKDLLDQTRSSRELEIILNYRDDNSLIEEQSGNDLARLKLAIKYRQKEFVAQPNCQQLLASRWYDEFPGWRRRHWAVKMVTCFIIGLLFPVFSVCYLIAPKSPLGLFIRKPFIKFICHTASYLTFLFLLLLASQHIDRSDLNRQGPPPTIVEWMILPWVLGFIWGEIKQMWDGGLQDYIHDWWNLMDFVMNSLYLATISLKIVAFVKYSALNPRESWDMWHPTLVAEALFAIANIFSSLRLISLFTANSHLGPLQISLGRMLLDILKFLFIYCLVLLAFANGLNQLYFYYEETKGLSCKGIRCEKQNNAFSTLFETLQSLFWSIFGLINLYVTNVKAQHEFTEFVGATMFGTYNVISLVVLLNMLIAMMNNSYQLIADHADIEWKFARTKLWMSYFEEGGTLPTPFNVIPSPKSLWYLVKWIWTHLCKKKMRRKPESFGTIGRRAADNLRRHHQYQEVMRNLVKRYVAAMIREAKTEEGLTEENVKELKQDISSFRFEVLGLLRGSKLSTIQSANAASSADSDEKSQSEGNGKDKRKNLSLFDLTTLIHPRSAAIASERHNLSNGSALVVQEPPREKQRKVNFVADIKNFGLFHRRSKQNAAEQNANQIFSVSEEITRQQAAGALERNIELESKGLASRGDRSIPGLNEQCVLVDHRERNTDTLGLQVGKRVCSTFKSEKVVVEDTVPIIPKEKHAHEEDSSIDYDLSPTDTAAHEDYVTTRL
Chain of Short transient receptor potential channel 6 (Mus musculus) (Q61143 whole entry, looked up): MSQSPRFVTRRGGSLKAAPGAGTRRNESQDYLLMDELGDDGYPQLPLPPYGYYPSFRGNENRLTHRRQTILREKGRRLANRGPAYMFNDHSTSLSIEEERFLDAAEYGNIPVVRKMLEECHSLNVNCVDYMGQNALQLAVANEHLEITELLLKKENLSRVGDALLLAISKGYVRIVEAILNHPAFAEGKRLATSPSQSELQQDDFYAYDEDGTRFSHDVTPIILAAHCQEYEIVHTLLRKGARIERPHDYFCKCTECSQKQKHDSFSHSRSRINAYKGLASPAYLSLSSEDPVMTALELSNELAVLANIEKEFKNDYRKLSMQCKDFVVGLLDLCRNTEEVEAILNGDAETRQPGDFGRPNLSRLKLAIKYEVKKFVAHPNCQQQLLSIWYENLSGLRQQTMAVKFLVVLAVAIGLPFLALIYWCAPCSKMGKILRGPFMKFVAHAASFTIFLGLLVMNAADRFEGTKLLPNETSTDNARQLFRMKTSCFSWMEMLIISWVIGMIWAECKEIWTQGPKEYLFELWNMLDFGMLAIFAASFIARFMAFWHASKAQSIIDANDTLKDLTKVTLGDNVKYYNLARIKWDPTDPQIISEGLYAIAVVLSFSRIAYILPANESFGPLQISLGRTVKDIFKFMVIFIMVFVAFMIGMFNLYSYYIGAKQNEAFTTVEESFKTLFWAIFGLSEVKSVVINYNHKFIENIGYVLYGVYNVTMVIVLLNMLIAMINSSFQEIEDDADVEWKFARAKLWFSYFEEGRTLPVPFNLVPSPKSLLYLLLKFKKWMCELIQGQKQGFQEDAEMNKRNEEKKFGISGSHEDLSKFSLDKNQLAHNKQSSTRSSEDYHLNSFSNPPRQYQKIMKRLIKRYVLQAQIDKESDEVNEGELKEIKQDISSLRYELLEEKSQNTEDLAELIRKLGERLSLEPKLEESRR

As to `CN(C(=O)CSc1nc(-c2ccc(C(C)(C)C)cc2)c(C#N)c(=O)[nH]1)C1CCCCC1`, the outcome in test [1], in test [2], in test [3], in [4], in test [6] and in [7] was inactive. In addition, the outcome in [8], in test [9], in test [10], in test [11], in [12] and in [14] was inactive. For the same compound, the outcome in test [15] and in test [16] was inactive. Moreover, the inhibition is 97% (active) in [5] and 4.92% (active) in [13].
Turning to `N#Cc1c(N2CCCCC2)nc(N)c2c(N)nc3c(c12)CC(c1ccccc1)O3` (stereo not given), the outcome in [1], in [2], in test [3], in test [4], in test [7] and in [8] was inactive. Also, the compound was classed as inactive in [9], in [10], in test [11], in test [12], in test [14] and in test [15]. In addition, in test [16], the outcome was inactive. For the same compound, the inhibition in [5] was 87% (active); in test [6] it was 49% (active); in test [13] it was 31.5% (active).
On to `Cc1cc(C)c2[nH]c(=O)c(CN(Cc3cccnc3)C(=S)NCCCN(C)C)cc2c1`, for which the result in test [1], in test [2], in test [3], in test [4], in test [7] and in test [8] was inactive. The compound was called inactive in test [9], in test [10], in test [11], in [12], in test [14] and in [15]. In test [16], the result was inactive. The inhibition in [5] was 89% (active); in test [6] it was 60% (active); in test [13] it was 20.5% (active).
Regarding `Cc1ncsc1CCOC(=O)c1cccc([N+](=O)[O-])c1`, the result in test [1], in test [2], in test [3], in test [4], in [7] and in test [8] was inactive. Also, the call in test [9], in [10], in test [11], in [12], in test [14] and in test [15] was inactive. The result in [16] was inactive. The inhibition in [5] was 83% (active); in test [6], 49% (active); in test [13], 40% (active).
Take `COCC(C)NC(C(=O)Nc1ccc(Cl)c([N+](=O)[O-])c1)c1ccccc1` (stereo not given): the outcome in [1], in [2], in test [3], in [4], in test [6] and in test [7] was inactive. Also, the outcome in test [8], in test [9], in [10], in test [11], in test [12] and in [13] was inactive. In addition, the outcome in test [14], in test [15] and in test [16] was inactive. In test [5], the inhibition was 87% (active).
As for `Cc1ccccc1N1CC(O)(c2cccs2)[N+]2=C1CCCC2` (stereo not given), the result in [1], in [2], in test [3], in [4], in [5] and in test [6] was inactive. Also, the outcome in [7], in [8], in test [9], in test [10], in [11] and in test [12] was inactive. The outcome in test [13], in [14], in [15] and in [16] was inactive.
For `COc1ccc(C2NC(C(=O)O)Cc3c2[nH]c2ccccc32)cc1CN1CCN(c2ccc(F)cc2)CC1` (stereo not given), the result in [1], in test [2], in test [3], in [4], in test [6] and in [7] was inactive. The result in test [8], in test [9], in test [10], in test [11], in [12] and in [14] was inactive. The outcome in test [15] and in test [16] was inactive. For the same compound, the results for the inhibition in [5] and in [13] were 58% (active) and 41.6% (active), respectively.
Turning to `Cc1ccccc1N(C(=O)c1snc(C(N)=O)c1N)C(C(=O)NC1CCCC1)c1ccco1` (stereo not given), the result in test [1], in test [2], in test [3], in test [4], in [6] and in test [7] was inactive. The outcome in [8], in [9], in test [10], in test [11], in test [12] and in test [14] was inactive. In addition, the outcome in test [15] and in test [16] was inactive. In addition, the figures for the inhibition in test [5] and in [13] were 78% (active) and 37% (active), respectively.
For the compound `Cc1cc(-c2sccc2C)nc(-n2cccc2)n1`, the result in test [1], in test [2], in test [3], in test [4], in test [6] and in test [7] was inactive. Besides, the result in test [8], in test [9], in test [10], in test [11], in [12] and in test [13] was inactive. For the same compound, the outcome in test [14], in test [15] and in [16] was inactive. Further, in [5], the inhibition is 91% (active).
As for `COc1ccccc1N(C(=O)c1snc(C(N)=O)c1N)C(C(=O)NC1CCCC1)c1ccc2ncccc2c1` (stereo not given), the outcome in test [1], in test [2], in [3], in [4], in test [6] and in test [7] was inactive. Further, the outcome in test [8], in [9], in test [10], in [11], in test [12] and in test [14] was inactive. Moreover, the result in test [15] and in test [16] was inactive. The inhibition in test [5] was 41% (active); in [13], 40.6% (active).
Take `COc1ccccc1N1CCN(CCCNC(=O)Nc2ccccc2)CC1`: the outcome in [1], in [2], in [3], in test [4], in test [7] and in [8] was inactive. In addition, the result in test [9], in test [10], in [11], in test [12], in test [14] and in [15] was inactive. The result in test [16] was inactive. Besides, the inhibition in [5] was 95% (active); in test [6] it was 61% (active); in test [13] it was 22.6% (active).
With `Cc1cccc(CCN(C(=O)c2snc(C(N)=O)c2N)C(C(=O)NCC2CCCO2)c2ccc(F)cc2)c1` (stereo not given), the outcome in test [1], in [2], in test [3], in test [4], in test [7] and in [8] was inactive. The call in test [9], in test [10], in test [11], in test [12], in [14] and in test [15] was inactive. Further, in test [16], the outcome was inactive. The inhibition in test [5] was 74% (active); in test [6], 68% (active); in [13], 46.3% (active).
Regarding `COc1ccc(Sc2nc(-c3ccccc3)ncc2C(=O)O)cc1`, the outcome in [1], in test [2], in test [3], in [4], in [6] and in test [7] was inactive. Moreover, the outcome in test [8], in test [9], in [10], in [11], in test [12] and in [14] was inactive. Moreover, the outcome in [15] and in test [16] was inactive. Besides, the values for the inhibition in test [5] and in test [13] were 48% (active) and 45.5% (active), respectively.
As to `Cc1ccn2cc(CCNC(=O)c3ccc(Br)o3)nc2c1`, the outcome in test [1], in test [2], in test [3], in test [4], in test [6] and in [7] was inactive. For the same compound, the result in test [8], in [9], in [10], in test [11], in test [12] and in test [14] was inactive. Also, the result in test [15] and in test [16] was inactive. In addition, the results for the inhibition in test [5] and in test [13] were 89% (active) and 34.1% (active), respectively.
On to `CCCOc1ccc(Br)cc1/C=N/O`, for which the result in [1], in test [2], in test [3], in test [4], in test [5] and in test [7] was inactive. For the same compound, the result in [8], in test [9], in [10], in test [11], in test [12] and in [13] was inactive. The result in test [14], in test [15] and in test [16] was inactive. In addition, in test [6], the inhibition was 54% (active).

As usually defined, the inhibition is the share of the control response that was lost under treatment.
